# Experimental data: PubChem BioAssay (EPA / NIEHS)
# Values joined by “and” are separate entries in the source; they are usually repeats but may differ in a detail not shown here. Identical values can stand only once. Inconclusive results are not listed. Active and inactive are the calls of the source. How the source made its calls: active means hit-call score of the fitted dose curve at least 0.9, where 1 is the maximum; inconclusive means response in the unintended direction; inactive means score below 0.9.
# Assays:
# [1] = target: guinea pig Opioid, Kappa 1 Receptor (OpiateK), OPRK1 (gene 100135587) (UniProt P41144); test: NVS_GPCR_gOpiateK: NovaScreen (NVS) G Protein-Coupled Receptor Assay for guinea pig Opioid, Kappa 1 Receptor (OpiateK) (AID 2283252);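 further: radioligand displacement from kappa opioid receptor in guinea pig cerebellar membranes; active means reduced radioligand binding relative to DMSO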
# Chain of guinea pig Opioid, Kappa 1 Receptor (OpiateK), OPRK1 (gene 100135587) (P41144 whole entry, looked up): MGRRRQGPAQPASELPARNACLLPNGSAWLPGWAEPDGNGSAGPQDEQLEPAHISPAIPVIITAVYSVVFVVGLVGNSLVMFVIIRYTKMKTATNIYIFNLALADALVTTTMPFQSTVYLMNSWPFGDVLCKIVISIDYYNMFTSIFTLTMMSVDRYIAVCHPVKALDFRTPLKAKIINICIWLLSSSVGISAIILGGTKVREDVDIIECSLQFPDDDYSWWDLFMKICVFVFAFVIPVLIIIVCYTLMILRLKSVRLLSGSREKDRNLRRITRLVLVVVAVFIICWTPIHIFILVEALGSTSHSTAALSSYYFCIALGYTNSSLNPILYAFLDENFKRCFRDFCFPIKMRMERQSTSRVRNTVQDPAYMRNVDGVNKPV
# Procedure, shortened: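 Guinea pig cerebellar membranes were incubated with a radioligand for 2 h after compound addition; bound radioactivity was read by filter-based scintillation counting. Loss of specific binding relative to DMSO baseline defined activity; primary screen at 25 uM in duplicate.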
# [2] = target: rat Peripheral-type Benzodiazepine Receptor (PBR), Tspo (gene 24230) (UniProt P16257); test: NVS_MP_rPBR: NovaScreen (NVS) Membrane Protein Assay for rat Peripheral-type Benzodiazepine Receptor (PBR) (AID 2283335)
# Chain of rat Peripheral-type Benzodiazepine Receptor (PBR), Tspo (gene 24230) (P16257 whole entry, looked up): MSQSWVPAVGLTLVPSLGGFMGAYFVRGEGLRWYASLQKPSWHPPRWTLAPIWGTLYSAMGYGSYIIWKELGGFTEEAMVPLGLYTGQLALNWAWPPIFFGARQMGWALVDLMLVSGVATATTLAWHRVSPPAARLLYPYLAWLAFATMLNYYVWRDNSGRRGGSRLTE
# Procedure, shortened: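 Radioligand displacement, rat kidney membrane prep, 1 h exposure, filter-based scintillation read; DMSO baseline, loss-of-signal scored. Primary screen at 25 uM in duplicate, actives followed up in concentration series.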
# [3] = NVS_IC_rCaBTZCHL: NovaScreen (NVS) Ion Channel Assay for Calcium Channel, Type L, Benzothiazepine Site (CaBTZCHL) (AID 2283337)
# Procedure, shortened: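 Radioligand binding to the benzothiazepine site of L-type Ca channels in rat cortical membranes (cell-free), 1.5 h after dosing; filter-based scintillation counting. Loss of signal relative to DMSO baseline; primary single-concentration screen at 25 uM, actives then run in concentration series.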
# [4] = target: Estrogen receptor (Homo sapiens) (UniProt P03372); test: NVS_NR_hER: NovaScreen (NVS) Nuclear Receptor Binding Assay for human Estrogen Receptor (ER) (AID 2283348)
# Chain of Estrogen receptor (Homo sapiens) (P03372 whole entry, looked up, the tested form may be a part): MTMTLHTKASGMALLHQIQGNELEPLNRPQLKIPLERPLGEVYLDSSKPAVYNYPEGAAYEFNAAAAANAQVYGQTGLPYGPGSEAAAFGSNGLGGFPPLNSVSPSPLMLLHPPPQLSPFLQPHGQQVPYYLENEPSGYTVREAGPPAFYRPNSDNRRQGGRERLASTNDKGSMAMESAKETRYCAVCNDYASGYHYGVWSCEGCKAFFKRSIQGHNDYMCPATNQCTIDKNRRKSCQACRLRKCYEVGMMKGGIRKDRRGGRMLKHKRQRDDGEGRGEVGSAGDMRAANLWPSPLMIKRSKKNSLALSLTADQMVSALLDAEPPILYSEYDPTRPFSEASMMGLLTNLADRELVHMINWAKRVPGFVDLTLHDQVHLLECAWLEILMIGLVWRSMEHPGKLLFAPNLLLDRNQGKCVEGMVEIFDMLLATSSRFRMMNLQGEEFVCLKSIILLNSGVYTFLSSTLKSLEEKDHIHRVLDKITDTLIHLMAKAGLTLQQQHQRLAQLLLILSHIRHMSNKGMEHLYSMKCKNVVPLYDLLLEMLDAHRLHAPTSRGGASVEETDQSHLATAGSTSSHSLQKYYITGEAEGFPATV
# Procedure, shortened: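 Cell-free radioligand binding with protein extracted from MCF7 cells; scintillation counting 18 hours after dosing. Loss of signal versus DMSO baseline read as displacement; primary single-concentration screen at 25 uM in duplicate, actives retested in concentration series.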
# [5] = target: Estrogen receptor (Homo sapiens) (UniProt P03372); test: OT_ER_ERaERa_1440: Odyssey Thera (OT) 24-hour HEK293T Protein-Complementation Assay for Estrogen Receptor-alpha/-alpha Homodimer (AID 2283349);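 further: hits raise fluorescence above DMSO for agonists and antagonists alike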
# Procedure, shortened: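 Readout is the rise in mean fluorescence from reporter fragment complementation when ERα LBD (aa 310-547) units dimerize in HEK293T cells. Measured 24 h after dosing and analysed as increase over DMSO control.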
# [6] = target: Muscarinic acetylcholine receptor M2 (Homo sapiens) (UniProt P08172); test: NVS_GPCR_hM2: NovaScreen (NVS) G Protein-Coupled Receptor Assay for human Muscarinic, M2 Receptor (AID 2283273)
# Chain of Muscarinic acetylcholine receptor M2 (Homo sapiens) (P08172 whole entry, looked up): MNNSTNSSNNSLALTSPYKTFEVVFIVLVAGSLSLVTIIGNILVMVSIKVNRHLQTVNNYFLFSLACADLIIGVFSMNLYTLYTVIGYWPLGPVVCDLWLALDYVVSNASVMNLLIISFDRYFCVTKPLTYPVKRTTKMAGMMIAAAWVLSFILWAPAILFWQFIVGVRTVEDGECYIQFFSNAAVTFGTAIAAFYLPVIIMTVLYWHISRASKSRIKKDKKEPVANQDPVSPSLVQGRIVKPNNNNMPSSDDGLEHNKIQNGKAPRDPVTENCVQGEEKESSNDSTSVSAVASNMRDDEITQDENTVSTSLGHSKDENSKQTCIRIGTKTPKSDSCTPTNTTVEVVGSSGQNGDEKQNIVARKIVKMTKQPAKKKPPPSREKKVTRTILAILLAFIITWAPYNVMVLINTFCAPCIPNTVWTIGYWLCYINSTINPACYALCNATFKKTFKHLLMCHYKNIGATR
# Procedure, shortened: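 Cell-free radioligand binding using membranes from CHO cells expressing the receptor; filter-based scintillation counting after 1 hour of compound exposure. Loss of specific binding relative to DMSO baseline; primary screen at 25 uM in duplicate, actives then run in concentration series.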
# [7] = target: human Neurokinin, NK2 Receptor, TACR2 (gene 6865) (UniProt P21452); test: NVS_GPCR_hNK2: NovaScreen (NVS) G Protein-Coupled Receptor Assay for human Neurokinin, NK2 Receptor (AID 2283278);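 further: actives reduce bound radioligand signal relative to DMSO baseline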
# Chain of human Neurokinin, NK2 Receptor, TACR2 (gene 6865) (P21452 whole entry, looked up): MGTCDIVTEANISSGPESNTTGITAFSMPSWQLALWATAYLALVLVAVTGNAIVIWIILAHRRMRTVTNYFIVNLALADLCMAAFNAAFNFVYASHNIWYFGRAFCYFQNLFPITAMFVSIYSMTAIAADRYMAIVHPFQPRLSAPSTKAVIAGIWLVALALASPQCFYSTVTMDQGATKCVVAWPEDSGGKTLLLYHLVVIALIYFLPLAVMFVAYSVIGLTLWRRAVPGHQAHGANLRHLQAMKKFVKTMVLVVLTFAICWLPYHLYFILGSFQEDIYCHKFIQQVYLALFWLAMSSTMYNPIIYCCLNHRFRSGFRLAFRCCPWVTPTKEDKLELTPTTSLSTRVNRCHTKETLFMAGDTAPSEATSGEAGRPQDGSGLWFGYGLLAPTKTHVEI
# Procedure, shortened: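 Radioligand binding on membranes from CHO cells expressing receptor, filter-based scintillation read 4 h after dosing. Initial duplicate screen at 25 uM, actives in concentration series; loss of signal versus DMSO.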
# [8] = target: Sodium channel protein type 1 subunit alpha (Rattus norvegicus) (UniProt P04774); test: NVS_IC_rNaCh_site2: NovaScreen (NVS) Ion Channel Assay for rat Sodium Channel, Site 2 (NaCh) (AID 2283322);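 further: hit means loss of radioligand binding signal relative to DMSO so AC50 marks displacement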
# Procedure, shortened: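 Membranes: rat forebrain. Format: competitive radioligand displacement, filter separation, scintillation readout, 1 h exposure. Primary screen in duplicate at 25 uM; actives retested in concentration series.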
# [9] = target: sheep Cyclooxygenase-1 (Cox1), PTGS1 (gene 443551) (UniProt P05979); test: NVS_ENZ_oCOX1: NovaScreen (NVS) Enzymatic Assay for sheep Cyclooxygenase-1 (Cox1) (AID 2283239);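 further: actives reduce cyclooxygenase activity so potencies are for inhibitors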
# Chain of sheep Cyclooxygenase-1 (Cox1), PTGS1 (gene 443551) (P05979 whole entry, looked up): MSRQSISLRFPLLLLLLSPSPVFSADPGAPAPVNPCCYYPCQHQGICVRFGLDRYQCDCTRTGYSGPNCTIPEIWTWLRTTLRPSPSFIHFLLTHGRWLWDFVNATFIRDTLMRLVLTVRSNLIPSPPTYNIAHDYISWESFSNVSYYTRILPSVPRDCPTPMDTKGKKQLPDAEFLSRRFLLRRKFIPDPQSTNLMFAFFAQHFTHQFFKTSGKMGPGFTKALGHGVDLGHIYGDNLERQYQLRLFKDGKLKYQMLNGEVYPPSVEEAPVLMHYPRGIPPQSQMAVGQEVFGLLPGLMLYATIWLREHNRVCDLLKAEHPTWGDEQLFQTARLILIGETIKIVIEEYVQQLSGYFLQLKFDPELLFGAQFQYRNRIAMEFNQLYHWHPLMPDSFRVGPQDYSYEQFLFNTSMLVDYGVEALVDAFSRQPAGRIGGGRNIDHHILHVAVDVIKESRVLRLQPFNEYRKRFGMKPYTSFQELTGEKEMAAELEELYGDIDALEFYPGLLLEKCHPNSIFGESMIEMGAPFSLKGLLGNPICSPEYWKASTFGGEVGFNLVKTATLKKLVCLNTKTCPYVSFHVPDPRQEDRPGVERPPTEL
# Procedure, shortened: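 Ovine seminal vesicle extract; absorbance (colorimetric) enzyme read-out at 0.66 h post-dose. Primary: single conc 25 uM, duplicate. Follow-up: concentration series on actives. Activity = signal loss vs DMSO baseline.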
# [10] = target: D(1A) dopamine receptor (Homo sapiens) (UniProt P21728); test: NVS_GPCR_hDRD1: NovaScreen (NVS) G Protein-Coupled Receptor Assay for human Dopamine Receptor D1 (DRD1) (AID 2283269)
# Chain of D(1A) dopamine receptor (Homo sapiens) (P21728 whole entry, looked up): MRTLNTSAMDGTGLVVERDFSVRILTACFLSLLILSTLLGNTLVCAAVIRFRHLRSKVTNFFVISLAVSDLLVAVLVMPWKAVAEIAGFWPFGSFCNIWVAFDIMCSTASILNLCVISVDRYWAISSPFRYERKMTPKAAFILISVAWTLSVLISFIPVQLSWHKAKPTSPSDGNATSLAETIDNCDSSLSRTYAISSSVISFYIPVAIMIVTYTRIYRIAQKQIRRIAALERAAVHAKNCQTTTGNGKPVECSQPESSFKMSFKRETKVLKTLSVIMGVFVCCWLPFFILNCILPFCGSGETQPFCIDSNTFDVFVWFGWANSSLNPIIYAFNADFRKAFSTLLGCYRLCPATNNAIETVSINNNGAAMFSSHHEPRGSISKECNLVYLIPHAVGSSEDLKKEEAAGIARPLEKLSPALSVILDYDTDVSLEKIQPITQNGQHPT
# Procedure, shortened: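 Radioligand displacement binding on membranes/protein extracted from HEK293 expressing human D1, cell-free; read 1 h after dosing by filter-based scintillation counting. Primary screen in duplicate at 25 uM, actives followed up in concentration series; signal loss versus DMSO baseline.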
# [11] = target: guinea pig Leukotriene D4 Receptor (LTD4), CYSLTR1 (gene 100135514) (UniProt Q2NNR5); test: NVS_GPCR_gLTD4: NovaScreen (NVS) G Protein-Coupled Receptor Assay for guinea pig Leukotriene D4 Receptor (LTD4) (AID 2283248)
# Chain of guinea pig Leukotriene D4 Receptor (LTD4), CYSLTR1 (gene 100135514) (Q2NNR5 whole entry, looked up): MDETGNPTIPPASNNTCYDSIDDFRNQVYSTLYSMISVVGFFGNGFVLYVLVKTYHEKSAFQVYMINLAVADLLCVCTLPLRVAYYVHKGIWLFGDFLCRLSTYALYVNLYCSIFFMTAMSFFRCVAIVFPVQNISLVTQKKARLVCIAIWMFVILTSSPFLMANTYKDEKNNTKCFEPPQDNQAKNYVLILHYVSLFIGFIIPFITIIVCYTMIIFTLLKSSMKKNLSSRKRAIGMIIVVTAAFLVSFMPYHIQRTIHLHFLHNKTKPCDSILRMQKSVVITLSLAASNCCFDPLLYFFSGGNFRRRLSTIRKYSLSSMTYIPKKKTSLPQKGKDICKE
# Procedure, shortened: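 Radioligand displacement on guinea pig lung membranes, 1 h incubation, filtration and scintillation counting; DMSO as negative control. Duplicate 25 uM primary screen, then singleton concentration-response up to 50 uM.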
# [12] = target: human Opioid Receptor Mu (Opiate Mu), OPRM1 (gene 4988) (UniProt P35372); test: NVS_GPCR_hOpiate_mu: NovaScreen (NVS) G Protein-Coupled Receptor Assay for human Opioid Receptor Mu (Opiate Mu) (AID 2283290);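 further: hits lower bound tracer signal versus DMSO meaning displacement of the ligand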
# Chain of human Opioid Receptor Mu (Opiate Mu), OPRM1 (gene 4988) (P35372 whole entry, looked up): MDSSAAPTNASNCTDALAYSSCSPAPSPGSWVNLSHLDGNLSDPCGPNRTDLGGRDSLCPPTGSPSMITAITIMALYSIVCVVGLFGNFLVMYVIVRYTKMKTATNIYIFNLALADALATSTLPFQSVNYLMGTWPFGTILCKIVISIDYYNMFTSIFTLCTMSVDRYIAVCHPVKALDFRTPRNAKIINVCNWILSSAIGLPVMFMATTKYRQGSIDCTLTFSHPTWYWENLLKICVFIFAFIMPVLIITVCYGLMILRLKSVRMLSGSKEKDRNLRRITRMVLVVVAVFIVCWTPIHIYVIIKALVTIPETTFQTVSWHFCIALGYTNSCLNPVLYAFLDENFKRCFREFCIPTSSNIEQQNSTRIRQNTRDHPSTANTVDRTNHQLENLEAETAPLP
# Procedure, shortened: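 Radioligand displacement binding on membranes from CHO cells expressing the receptor, 2.5 h after dosing, filter-based scintillation counting; loss of signal vs DMSO baseline. Screened in duplicate at 25 uM, actives then run in concentration series.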
# [13] = target: human Vascular Endothelial Growth Factor Receptor 1 (VEGFR1), FLT1 (gene 2321) (UniProt P17948); test: NVS_ENZ_hVEGFR1: NovaScreen (NVS) Enzymatic Assay for human Vascular Endothelial Growth Factor Receptor 1 (VEGFR1) (AID 2283226)
# Procedure, shortened: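 Cell-free assay of recombinant human VEGFR1 kinase with substrate, measured 1 h after dosing; fluorescence with electrophoretic mobility-shift separation of substrate and product, referenced to DMSO; primary screen at 25 uM in duplicate, actives then run in concentration series.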
# [14] = target: human Adenosine A1 Receptor (AdoRA1), ADORA1 (gene 134) (UniProt P30542); test: NVS_GPCR_hAdoRA1: NovaScreen (NVS) G Protein-Coupled Receptor Assay for human Adenosine A1 Receptor (AdoRA1) (AID 2283254)
# Chain of human Adenosine A1 Receptor (AdoRA1), ADORA1 (gene 134) (P30542 whole entry, looked up): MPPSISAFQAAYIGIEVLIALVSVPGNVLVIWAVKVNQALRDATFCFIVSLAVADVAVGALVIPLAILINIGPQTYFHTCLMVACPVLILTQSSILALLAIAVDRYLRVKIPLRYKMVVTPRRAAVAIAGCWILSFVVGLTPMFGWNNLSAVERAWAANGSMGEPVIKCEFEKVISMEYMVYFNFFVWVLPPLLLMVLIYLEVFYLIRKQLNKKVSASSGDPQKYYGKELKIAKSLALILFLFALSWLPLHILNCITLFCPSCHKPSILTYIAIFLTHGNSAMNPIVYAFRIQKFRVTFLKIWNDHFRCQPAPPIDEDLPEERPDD
# Procedure, shortened: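 Radioligand binding was run on human cortical membranes, cell-free, with filter-based scintillation counting 1 h after dosing. The primary screen was duplicate at 25 uM, followed by concentration series. Signal loss versus DMSO was fitted positive-direction.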
# [15] = target: human Peripheral-type Benzodiazepine Receptor (PBR), TSPO (gene 706) (UniProt P30536); test: NVS_MP_hPBR: NovaScreen (NVS) Membrane Protein Assay for human Peripheral-type Benzodiazepine Receptor (PBR) (AID 2283331);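 further: hits reduce radioligand binding relative to DMSO baseline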
# Chain of human Peripheral-type Benzodiazepine Receptor (PBR), TSPO (gene 706) (P30536 whole entry, looked up): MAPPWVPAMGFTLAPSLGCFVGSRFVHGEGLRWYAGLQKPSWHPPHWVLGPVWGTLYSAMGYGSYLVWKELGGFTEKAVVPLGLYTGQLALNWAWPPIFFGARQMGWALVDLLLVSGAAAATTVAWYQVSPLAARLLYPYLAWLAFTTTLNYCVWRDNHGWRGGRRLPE
# Procedure, shortened: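 Human colonic cell membranes were incubated with test chemical for 1 hour; radioligand binding was measured by filter-based scintillation counting. Primary screen ran in duplicate at 25 uM, with actives followed in concentration series; loss of signal versus DMSO baseline.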
# [16] = target: rat Adrenergic Receptor, Alpha 2 (Adra2), Non-selective Binding, Adra2a (gene 25083) (UniProt P22909); test: NVS_GPCR_rAdra2_NonSelective: NovaScreen (NVS) G Protein-Coupled Receptor Assay for rat Adrenergic Receptor, Alpha 2 (Adra2), Non-selective Binding (AID 2283299)
# Procedure, shortened: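 Rat cortical membranes, radioligand competitive displacement read by filter-based scintillation counting 1.25 hours after dosing. Primary screen in duplicate at 25 uM; actives followed up in concentration series.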
# [17] = target: human Adenosine A2a Receptor (AdoRA2a), ADORA2A (gene 135) (UniProt P29274); test: NVS_GPCR_hAdoRA2a: NovaScreen (NVS) G Protein-Coupled Receptor Assay for human Adenosine A2a Receptor (AdoRA2a) (AID 2283256)
# Chain of human Adenosine A2a Receptor (AdoRA2a), ADORA2A (gene 135) (P29274 whole entry, looked up): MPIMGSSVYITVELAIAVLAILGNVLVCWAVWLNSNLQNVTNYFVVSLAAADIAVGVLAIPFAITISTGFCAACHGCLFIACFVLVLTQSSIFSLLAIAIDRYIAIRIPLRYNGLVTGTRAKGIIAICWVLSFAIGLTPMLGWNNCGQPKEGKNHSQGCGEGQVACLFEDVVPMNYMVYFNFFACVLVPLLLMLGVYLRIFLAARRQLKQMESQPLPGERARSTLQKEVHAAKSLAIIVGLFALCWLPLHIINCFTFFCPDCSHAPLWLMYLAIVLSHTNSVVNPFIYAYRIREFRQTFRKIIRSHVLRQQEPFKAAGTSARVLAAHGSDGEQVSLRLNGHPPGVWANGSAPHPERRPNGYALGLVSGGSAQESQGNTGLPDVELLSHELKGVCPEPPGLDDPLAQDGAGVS
# Procedure, shortened: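 Cell-free radioligand binding on membranes from HEK293 expressing the receptor; competitive displacement read 1.5 h after dosing by filter-based scintillation counting. Primary screen in duplicate at 25 uM; actives followed in concentration series, with DMSO as baseline.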
# [18] = target: rat Neonicotinoid receptor (NNR), Chrna7 (gene 25302) (UniProt Q05941); test: NVS_LGIC_rNNR_BungSens: NovaScreen (NVS) Ligand-Gated Ion Channel Assay for rat Neonicotinoid receptor (NNR) (AID 2283315)
# Procedure, shortened: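 Radioligand displacement binding on rat cortical membranes, 2.5 h incubation, filtration and scintillation counting. Loss of specific binding fitted relative to DMSO.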
# [19] = target: rat Gamma-Aminobutyric Acid Type A Receptor, Non-Selective (GABAR-NonSelective), Gabra1 (gene 29705) (UniProt P62813); test: NVS_LGIC_rGABAR_NonSelective: NovaScreen (NVS) Ligand-Gated Ion Channel Assay for rat Gamma-Aminobutyric Acid Type A Receptor, Non-Selective (GABAR-NonSelective) (AID 2283326)
# Procedure, shortened: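 Radioligand displacement on rat whole-brain extract, 1 h, filter scintillation readout; signal loss fitted versus DMSO. Primary screen in duplicate at 25 uM; hits (e.g. ≥30% inhibition) retested in concentration-response up to 50 uM.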
smiles,measurement,setting,value
CC1COc2ccccc2N1C(=O)C(Cl)Cl (stereo not given),outcome,[1],inactive
same,AC50,[2],11 µM (active) and 9.31 µM (active)
same,outcome,[3],inactive
same,AC50,[4],0.0627 µM (active)
same,outcome,[5],inactive
O=C=NC1CCC(CC2CCC(N=C=O)CC2)CC1 (stereo not given),AC50,[1],29.3 µM (active)
same,AC50,[6],9.37 µM (active)
same,outcome,[7],inactive
same,AC50,[8],4.47 µM (active)
O=C(O)CN(CCN(CC(=O)O)CC(=O)O)CCN(CC(=O)O)CC(=O)O,outcome,[9],inactive
CC(C)c1ccc(C(C)C)cc1,outcome,[10],inactive
CC(C)[C@@H]1CC[C@@H](C)CC1=O,outcome,[9],inactive
CC(C)(CO)[N+](=O)[O-],outcome,[9],inactive
same,outcome,[6],inactive
CCCOCC(C)O (stereo not given),AC50,[11],7.91 µM (active)
same,AC50,[12],14.8 µM (active)
CC(C)=CCO,outcome,[9],inactive
O=c1[nH]nnc2ccccc12,AC50,[9],0.401 µM (active)
Cc1ccc(O)c(C(C)(C)C)c1,outcome,[11],inactive
COc1cc2ncnc(Nc3cccc(Cl)c3)c2cc1OC,AC50,[13],1.27 µM (active)
same,AC50,[14],9.94 µM (active)
same,AC50,[12],4.36 µM (active)
same,outcome,[15],inactive
same,outcome,[2],inactive
same,outcome,[3],inactive
CC1CCC(C(C)CS)CC1S (stereo not given),AC50,[9],25 µM (active)
CCn1c2ccccc2c2cc(N)ccc21,AC50,[9],3.25 µM (active)
same,AC50,[10],38.5 µM (active)
same,AC50,[16],25 µM (active)
O=C1OC2(c3cc(Br)c(O)c(Br)c3Oc3c2cc(Br)c(O)c3Br)c2c(Cl)c(Cl)c(Cl)c(Cl)c21,AC50,[9],8.68 µM (active)
same,AC50,[10],0.423 µM (active)
same,AC50,[7],1.27 µM (active)
same,AC50,[12],0.0961 µM (active)
COC(=O)c1ccc(C)cc1,outcome,[9],inactive
CC(=O)/C=C/C1=C(C)CCCC1(C)C,outcome,[11],inactive
Nc1cc([N+](=O)[O-])ccc1Cl,outcome,[17],inactive
same,outcome,[12],inactive
Cc1ccc2n[nH]nc2c1,outcome,[10],inactive
Cc1c(Cl)c(=O)oc2cc(O)ccc12,outcome,[14],inactive
O=P(c1ccccc1)(c1ccccc1)c1ccccc1,AC50,[1],11.4 µM (active)
same,AC50,[8],8.17 µM (active)
same,outcome,[3],inactive
NC(=O)c1ccccc1Cl,outcome,[17],inactive
O=C(O)C[C@H](O)C[C@H](O)/C=C/c1c(C2CC2)nc2ccccc2c1-c1ccc(F)cc1,outcome,[17],inactive
same,AC50,[8],3.55 µM (active)
c1ccc2c(c1)c1cccc3ccc4cccc2c4c31,outcome,[13],inactive
CCCCCC(CO)CCC (stereo not given),AC50,[9],0.00229 µM (active)
CCCCCCCCC,outcome,[9],inactive
same,outcome,[5],inactive
CC(=O)OCc1ccc2c(c1)OCO2,outcome,[9],inactive
Clc1ccc(Cl)c(Cl)c1Cl,outcome,[11],inactive
CCCCNC(=O)NS(=O)(=O)c1ccc(C)cc1,outcome,[10],inactive
c1ccc2sc(SN(C3CCCCC3)C3CCCCC3)nc2c1,outcome,[10],inactive
S=C(S)NCCNC(=S)S,AC50,[7],3.54 µM (active)
CCc1c(C)cc(N)c(CC)c1N,AC50,[12],13 µM (active)
Cc1ccc2sc3cccc(C)c3c2c1,outcome,[12],inactive
CSc1nnc(C(C)(C)C)c(=O)[nH]1,outcome,[18],inactive
Cc1cccc(C)c1C,outcome,[8],inactive
CC(C)=CCC[C@H](C)CC=O,outcome,[8],inactive
O=C(O)c1ccc([N+](=O)[O-])cc1,AC50,[19],4.02 µM (active)
